# Source: PubChem BioAssay (Tox21)
# Inconclusive results are not listed. Where a call stands in place of a potency, no number is given. Activity calls are given as the source filed them. Calls come from the whole dose curve; as a rule, active = well fitted cell-killing curve with a large enough effect in the repeat runs; inconclusive = weak or mixed curves, or effect the other way; inactive = flat fitted curve, though single readings scatter.
# Experiment: cAMP Responsive Elements (CRE) small molecule antagonists, cell-based qHTS assay: qHTS cell viability counter screen (AID 2060913); note: nearly all actives have a fitted effect of over 40% in size
# Settings: CRE-bla HEK293T viability, CellTiter-Glo luminescence, 5 h; series mostly up to 92.4 µM
# Outline: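 Cytotoxicity read in the same wells as the CRE-bla HEK293T antagonist assay: after 3 h compound with 0.25 uM NKH477 final and 2 h beta-lactamase substrate, CellTiter-Glo luminescence measured.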
Structure (SMILES),Potency,"viability change, negative = cytotoxic"
CCOC(=O)c1ccc(N(C)C)cc1,inactive,–
CCCC(C)C(=O)OCC (stereo not given),inactive,–
CC(C)(c1ccccc1)c1ccc(Nc2ccc(C(C)(C)c3ccccc3)cc2)cc1,inactive,–
CC1(C)O[C@@H]2C[C@H]3[C@@H]4C[C@H](F)C5=CC(=O)CC[C@]5(C)[C@H]4[C@@H](O)C[C@]3(C)[C@]2(C(=O)CO)O1,inactive,–
C[C@@H]1CC[C@@]2(OC1)O[C@H]1C[C@H]3[C@@H]4CC[C@H]5C[C@@H](O)CC[C@]5(C)[C@H]4CC(=O)[C@]3(C)[C@H]1[C@@H]2C,–,0.912% [at 8.39 µM] (inactive)
O=c1[nH]c2ccc(S(=O)CCN3CCC(Cc4ccc(F)cc4)CC3)cc2o1 (stereo not given),inactive,–
CN(C)CCCCCCN(C)C,inactive,–
O=C(CCCN1CCN(c2ccccn2)CC1)c1ccc(F)cc1,inactive,–
CCCCNc1ccc(NCCCC)c2c1C(=O)c1ccccc1C2=O,–,6.2% [at 18.9 µM] (inactive)
COc1cc2c(cc1OC)[C@@H]1CC(=O)[C@@H](CC(C)C)CN1CC2,inactive,–
CC1(C)S[C@@H]2[C@H](NC(=O)Cc3ccccc3)C(=O)N2[C@H]1C(=O)O (tested in a mixture with another compound),inactive,–
Cc1cc(C(C)(C)C)c(O)c(C)c1Cn1c(=O)n(Cc2c(C)cc(C(C)(C)C)c(O)c2C)c(=O)n(Cc2c(C)cc(C(C)(C)C)c(O)c2C)c1=O,inactive,–
CCCCN1C=CN(C)C1,–,7.21% [at 18.9 µM] (inactive)
Cn1c(=O)c2[nH]cnc2n(C)c1=O,inactive,–
CCC(=O)c1cccc(Cl)c1,inactive,–
CC1=C(O)C(=O)OC1C (stereo not given),inactive,–
CC(C)CC(C)O (stereo not given),inactive,–
O=C1NCCN1CCO,inactive,–
C=CCCC,inactive,–
CCc1cccc2c(CCO)c[nH]c12,inactive,–

Structure (SMILES),Potency,"viability change, negative = cytotoxic"
CC(=O)CC(c1ccc([N+](=O)[O-])cc1)c1c(O)c2ccccc2oc1=O (stereo not given),inactive,–
Clc1ccc(Cl)c(Cl)c1Cl,inactive,–
NNC(=O)OCc1ccccc1,inactive,–
C=C(C)C(=O)OC1CC(C)CC(C)(C)C1 (stereo not given),inactive,–
Cc1cccc2sc(N)nc12,inactive,–
CN1[C@@H]2CC[C@H]1CC(OC(=O)C(O)c1ccccc1)C2 (stereo not given in full),inactive,–
O=C(O)CNC(=O)c1ccccc1I,inactive,–
O=c1c(-c2ccc(O)cc2)coc2cc(O)cc(O)c12,inactive,–
NC(=O)c1ccc(N)cc1,inactive,–
Clc1sc(Cl)c(Cl)c1Cl,inactive,–
CCCCOC(=O)c1ccc(O)cc1,inactive,–
CCCCCC1CCC(=O)O1 (stereo not given),inactive,–
Cc1cc(C)c(S(=O)(=O)O)cc1N=Nc1cc(S(=O)(=O)O)c2ccccc2c1O,inactive,–
CCc1ccc2c(c1)C(=O)c1ccccc1C2=O,inactive,–
NC(=O)c1ccccc1Cl,inactive,–
O=C(c1ccc(O)cc1)c1ccc(Cl)cc1,inactive,–
CCOC(=O)OC(C)OC1=C(C(=O)Nc2ccccn2)N(C)S(=O)(=O)c2ccccc21 (stereo not given),inactive,–
CS(=O)(=O)c1ccc([C@@H](O)[C@@H](CF)NC(=O)C(Cl)Cl)cc1,inactive,–
CCCCCCCCCCOC(=O)c1ccccc1C(=O)OCCCCCCCC,inactive,–
CC1(C)OC(=O)NC1=O,inactive,–
